# SW480 rerep: inducers of DNA re-replication in SW480 colon cancer cells; SW480 DNA re-replication, Hoechst DNA content imaging, 48 h; Potency, µM (doses to about 46.1 µM), inactives show top-dose re-replication activation, most hits filed as activators; 1.8% of 340,000 active; AID 624297; also: potency is read from the fitted curve at half-maximal effect; % of control where 0% means no effect; nearly all actives have a fitted effect of over 55% in size
#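 Per well, 250 cells were exposed to pinned compound for 48 hr. Nuclear DNA was visualised with Hoechst (40 min, 37 C) and total object intensity recorded by fluorescence scanning.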
# MCF10A rerep: DNA re-replication induction in MCF 10a cells. MCF 10A DNA re-replication, Hoechst nuclear intensity, 48 h. Potency, µM (series often up to 46.1 µM), for inactives: at the highest dose activity, positive = re-replication, most hits filed as activators. 2.9% of 350,000 active. AID 624296; also: potency is read from the fitted curve at half-maximal effect; % of control where 0% means no effect; nearly all actives have a fitted effect of over 50% in size
# IL1B secr inh: inhibitors of inflammasome signaling (IL-1 beta secretion); THP-1 LPS/ATP IL-1B secretion, AlphaLISA, 16 h; hits give low values; activity change, % at 57.5 µM; 4.7% of 360,000 active; AID 743279; in the data active = activity change below about -50%; inconclusive = mostly about -30% to -49%; also: % is scaled to controls: 0 for no effect and ±100 for the full control effect
#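 Secreted IL-1B measured by AlphaLISA bead assay after 16 h compound exposure of THP-1 cells; compounds (final up to 57.5 uM) added 1 h before LPS (250 ng/mL) and ATP (1.25 mM) stimulation; lower signal means less secretion.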
# BCR signal inh: chronic active BCR signaling inhibition; ABC-DLBCL IkBa-CBG/CBR reporter, luminescence ratio, 4 h; Potency, µM (highest dose often 46.1 µM), inactives show at the highest dose activity change, negative = inhibition, hits mostly inhibitors; 0.05% of 340,000 active; AID 493014; active = well fitted inhibition curve with a large enough effect in the signal ratio, with a control signal flat, not every such curve was filed as active; inconclusive = small, poorly fitted or top-dose-only effect, or effect the other way, or a change in a side signal; the % refers to the signal ratio;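 also: potency is read from the fitted curve at half-maximal effect; plate controls were basal doxycycline-induced cells for no effect and cells given 10 µM MG132 for full effect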
#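 Doxycycline induced both beetle luciferases in TMD8 lymphoma cells; IKK-driven degradation limits the IkappaBalpha-fused green signal, while red luminescence normalises for cell number and nonspecific effects. Compounds tested up to 46 uM, 4 hrs.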
# TDP1 cell noCPT: qHTS for Inhibitors of human tyrosyl-DNA phosphodiesterase 1 (TDP1): qHTS in cells in absence of CPT | DT40 Tdp1-/- hTDP1 cells, no CPT, ATP luminescence, 48 h | Potency, µM (titrated, usually from 46.2 µM), for the others: at the highest dose activity change, negative = growth inhibition, most hits filed as inhibitors | 15% of 420,000 active; also: potency is read from the fitted curve at half-maximal effect; % is scaled to controls: 0 for no effect and ±100 for the full control effect; nearly all actives have a fitted effect of over 55% in size
#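 Luminescent ATP content (CellTiter-Glo) served as the growth readout. Knockout chicken DT40 cells expressing human TDP1 were exposed to compounds without camptothecin for a minimum 48 hr at 37 °C.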
# DT40 TDP1 CPT: DT40-hTDP1 cell growth loss with CPT; chicken DT40 Tdp1-/-;hTDP1 cells + 20 nM CPT, ATP luminescence, 48 h; Potency, µM (titrated, usually from 46.2 µM), for the others: at the top dose activity change, negative = growth inhibition, most hits filed as inhibitors; 12% of 420,000 active; also: potency is read from the fitted curve at half-maximal effect; % is scaled to controls: 0 for no effect and ±100 for the full control effect; nearly all actives have a fitted effect of over 55% in size
#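 Chicken DT40 Tdp1-/- cells stably complemented with human TDP1 were seeded at 400 cells/well in medium containing 20 nM camptothecin, exposed to pin-transferred compounds, and grown at 37 °C for at least 48 hr. Viability was read as ATP luminescence.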
# * hit, by the source's call; i = inactive; ? = inconclusive; nt = no result given; [ ] = dose if it differs, or a comment. This is a sample that favours compounds with a hit; in the whole collection about 19% have one here. Unless noted, calls follow the shape of the dose curve; as a rule, active = well fitted curve in the direction sought with a large enough effect; inconclusive = small, poorly fitted or top-dose-only effect, or another doubt; inactive = no such curve, though single readings can be large; an effect the other way counts as inactive or inconclusive.
SMILES,SW480 rerep,MCF10A rerep,IL1B secr inh,BCR signal inh,TDP1 cell noCPT,DT40 TDP1 CPT
COc1cc([N+](=O)[O-])cc(/C=N/NC(=O)Cn2cncn2)c1O,-2%,16µM*,-6,?,-8%,-9%
COCc1cc(C)nc(SCC(=O)Nc2ccc3c(c2)OCCO3)c1C#N,3%,?,-18,-23%,?,?
Cc1ccc(C)c(S(=O)(=O)N2CCCOC2CNC(=O)C(=O)NCCc2ccccc2)c1 (configuration not stated),?,?,i,0%,16µM*,?
CCOc1ccc(-c2c(C(=O)N/N=C/c3c[nH]c4ccccc34)nnn2-c2nonc2N)cc1,-1%,2%,0,9%,16µM*,?
CCCc1cc(=O)[nH]c(SC(C)C(=O)N2c3ccccc3CC2C)n1 (configuration not stated),-62%,17%,17,-2%,-5%,-31%
CCOC(=O)c1cc2c(=O)n3cccc(C)c3nc2n(Cc2ccco2)c1=NC(=O)c1cccnc1,?,5%,-13,?,?,16µM*
C[C@H](O)[C@@H]1CN2CCc3c([nH]c4ccccc34)[C@@H]2C[C@@H]1N(C)C(=O)Nc1ccc(Br)cc1,nt,nt,-28,nt,?,?
CSc1ccc(/C=C/c2nc3ccccc3n2S(=O)(=O)c2ccc(Br)cc2)cc1,nt,nt,nt,nt,10µM*,15µM*
COc1cccc(NC(=O)N(C)C[C@H]2Oc3cc(C#Cc4ccncc4)ccc3S(=O)(=O)N([C@H](C)CO)C[C@H]2C)c1,nt,nt,0,nt,23µM*,16µM*
COc1ccc(CC(N)c2csc(Nc3ncccn3)n2)cc1 (configuration not stated),nt,nt,-29,nt,6.5µM*,4.6µM*
CC(OC(=O)C1CCCCC1)C(=O)Nc1cccc([N+](=O)[O-])c1 (configuration not stated),-1%,1%,22,1%,-5%,?
O=C(NCCc1ccccc1)c1ccncc1,nt,nt,nt,1%,nt,nt
CC(C)C(=O)NC(c1cccc([N+](=O)[O-])c1)c1ccc2cccnc2c1O (configuration not stated),29%[9.22 µM],?,84,-14%,4.6µM*,4.6µM*
Cn1c(SCC(=O)Nc2ccc3nc(SCC(=O)N4CCCC4)sc3c2)nnc1-c1ccccc1,13%,25%,?,-2%,?,-11%
O=C1c2ccccc2-c2cccc(C(=O)N3CCCCCC3)c21,12%,?,5,3%,?,-28%
O=S(=O)(NCCOCC(F)(F)C(F)F)c1ccc2oc3ccccc3c2c1,?,21%,-19,-2%,13µM*,26µM*
Cn1c(=O)c2c(nc(NC3CCCCC3)n2Cc2ccccc2)n(C)c1=O,-1%,20%,1,4%,?,?
CCc1ccccc1NC(=O)Nc1cc(C(=O)NCc2ccc(OC)cc2)ccc1N1CCCC1,nt,nt,nt,nt,9.2µM*,12µM*
O=C1OCCC1(c1ccccc1)c1ccccc1,-64%,-2%,-16,2%,-11%,?
CCN(/C=N/c1sc2c(c1C#N)CCCCC2)CC,2%,5%,-13,-3%,21µM*,?
O=C(CNC(=S)NC(=O)c1cccc([N+](=O)[O-])c1)c1ccccc1,2%,32%,-14,?,-14%,-7%
CCN1C(=O)C(c2ccc(O)cc2)(c2ccc(O)cc2)c2ccccc21,-92%,21%,-94*,?,-1%,2%
Cc1cc(SCC(=O)Nc2ccc(C(F)(F)F)cc2)nc(=O)[nH]1,nt,nt,nt,13%,-23%,-16%
CN(Cc1ccccc1)C(=O)COC(=O)c1cc(NS(=O)(=O)c2cccs2)ccc1O,-55%,11%,26,-4%,?,?
CCC1CN(C(=O)N2CCC(C(=O)NCCc3ccc(OC)cc3OC)CC2)c2ccccc2O1 (configuration not stated),?,3%,?,0%,?,26µM*
SMILES,SW480 rerep,MCF10A rerep,IL1B secr inh,BCR signal inh,TDP1 cell noCPT,DT40 TDP1 CPT
CC1(C)OC(c2ccccc2)=C/C(=C/C=Nc2ccccc2)O1,7%,?,-5,?,?,23µM*
COC(=O)c1ccc2nc(-c3ccco3)c(Cc3cccc(Cl)c3)n2c1,nt,nt,24,nt,16µM*,?
O=C(c1cnsn1)N1CCC(CO)(Cc2ccc(Cl)cc2)CC1,-1%,0%,-14,7%,?,4%
CCOc1cc(-c2ccc3c(c2)OCO3)cc(=[O+]CC)c2c(C)oc(C)c12,nt,nt,nt,nt,14µM*,?
CCN(CC)C(=O)C1=C(C)N(Cc2ccc(OC)cc2)C(=O)C(CC(=O)NC2CCCCC2)C1 (configuration not stated),nt,nt,-10,nt,-8%,2%
Brc1ccc2[nH]c3nc(SCCN4CCOCC4)nnc3c2c1,0%,1%,10,7%,?,?
O=c1[nH]c(=O)n(Cc2ccco2)c2c1C(C(F)(F)F)(C(F)(F)F)N=C(c1ccc(F)cc1)N2,1%,18%,-68*,3%,6.5µM*,12µM*
COCCNC(=O)C1CCCN(C(=O)COCc2ccccc2)CC1 (configuration not stated),nt,nt,11,nt,2%,4%
CC(=O)/C(C#N)=C1\NC(=O)C(Cc2ccccc2C)S1 (configuration not stated),4%,-8%,nt,5%,2.3µM*,?
O=C(Nc1ccc(Cl)cc1)C1CCN(c2nc3ccccc3nc2C(F)(F)F)CC1,nt,nt,nt,nt,-29%,?
Clc1ccc(OCCCCCN2CCOCC2)cc1,-7%,10%,3,?,?,?
COc1ccc(-n2cnc3cc(C(=O)NCCC4=CCCCC4)ccc32)cc1,nt,nt,nt,?,?,18µM*
CCCCCCCCCCCCCCCC(=O)OC(CC(=O)O)C[N+](C)(C)C (configuration not stated),0.58µM*,-1%,0,?,?,5.8µM*
CCCCOc1ccc2c(C)cc(=O)oc2c1OCCCC,4%,?,?,?,26µM*,16µM*
CCc1ccc(NC(=O)Cn2ccn(-c3ccc(C)c(C)c3)c(=O)c2=O)cc1,nt,nt,nt,nt,-17%,0%
CCO[C@@H]1OC(C(=O)N2CCN(Cc3ccccc3)CC2)=C[C@H](c2coc3ccccc3c2=O)[C@H]1CCCO,-6%,?,2,13%,7.3µM*,8.2µM*
